Laboratory results: the supplement of paper PMC4840960
± gives the standard deviation of the averaged measurements.

Assays:
[1] = tested on: E18 rat cortical neuron-glia co-culture; test: fiber score / MBP score (myelination specific beyond OL differentiation) (ratio); higher = more myelination-specific MBP alignment; conditions: treatment time: 8 days (DIV5-DIV13)
Procedure, shortened: (§1)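 Primary E18 rat cortical co-cultures (papain-dissociated, 20,000 cells/well on poly-d-lysine/laminin 96-well plates) received library compounds at 1 or 5 µM in myelination medium from DIV5 to DIV13. Cells were fixed in 4 % paraformaldehyde and immunostained for MBP and Olig2 with DAPI, and four 10X fields per well in duplicate wells were analysed. The read-out is fiber score (continuous MBP fiber length per Olig2+ nucleus) divided by MBP score (thresholded MBP area × intensity per Olig2+ nucleus).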

[2] = tested on: E18 rat cortical neuron-glia co-culture; test: myelination (MBP fiber length per Olig2+ nucleus), % of 1 µM DAPT response (DMSO = 0) (% of DAPT); higher = more myelination, active = 50 or more; conditions: treatment time: 8 days (DIV5-DIV13)
Procedure, shortened: as §1, with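 “Myelination was continuous straight” for “The read-out is fiber score (continuous”, “nucleus, normalised to 0.1 % DMSO (0) and a 1 µM positive control (100).” for “nucleus) divided by MBP score (thresholded MBP area × intensity per Olig2+ nucleus).”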

SMILES | fiber score / MBP score ([1]; 1 µM) | fiber score / MBP score ([1]; 5 µM) | myelination ([2]; 1 µM) | myelination ([2]; 5 µM)
Cc1c(O)c(=O)ccn1C [Deferiprone] | 0.908 | 0.731 | -11.3 (inactive) | -23.2 (inactive)
CCOC(=O)[C@@]1(CCCCCCOc2ccc(Cl)cc2)CO1 [Etomoxir] | 0.693 | 0.645 | -31 (inactive) | -26.2 (inactive)
Clc1ccccc1CN1CCc2sccc2C1 [Ticlopidine] | 0.477 | 0.662 | -18.3 (inactive) | -14.2 (inactive)
CSc1nc2cc(Cl)c(Oc3cccc(Cl)c3Cl)cc2[nH]1 [Triclabendazole] | 0.682 | 0.685 | -23.9 (inactive) | -18.7 (inactive)
CCC1=C[C@@H]2CN(C1)Cc1c([nH]c3ccccc13)[C@@](C(=O)OC)(c1cc3c(cc1OC)N(C)[C@H]1[C@@](O)(C(=O)OC)[C@H](OC(C)=O)[C@]4(CC)C=CCN5CC[C@]31[C@@H]54)C2 [Vinorelbine] | 0.944 | 0.453 | -6.45 (inactive) | -26.1 (inactive)
CCc1ccc(CCOc2ccc(CC3SC(=O)NC3=O)cc2)nc1 (stereo not given) [Pioglitazone] | 0.868 | 0.501 | -2.52 (inactive) | -17.1 (inactive)
COc1ccc(C(=O)NCc2ccc(OCCN(C)C)cc2)cc1OC [Itopride] | 0.63 | 0.693 | -10.9 (inactive) | -10.7 (inactive)
CN(C)[C@@H]1C(O)=C(C(=O)NCN2CCCC2)C(=O)[C@@]2(O)C(O)=C3C(=O)c4c(O)cccc4[C@@](C)(O)[C@H]3C[C@@H]12 [Rolitetracycline] | 0.779 | 0.832 | -9.77 (inactive) | -5.55 (inactive)
COc1cc2nc(N3CCN(C(=O)c4ccco4)CC3)nc(N)c2cc1OC [Prazosin] | 0.568 | 1 | -38.1 (inactive) | 3.87 (inactive)
CN(C)CCCN1c2ccccc2CCc2ccc(Cl)cc21 [Clomipramine] | 1.05 | 0.899 | -10.8 (inactive) | -23 (inactive)
COc1ccccc1OCC(O)COC(N)=O (stereo not given) [Methocarbamol] | 0.67 | 0.985 | -9.38 (inactive) | -3.49 (inactive)
CN1CCC(=C2c3ccccc3C=Cc3ccccc32)CC1 [Cyproheptadine] | 0.58 | 0.686 | -14.7 (inactive) | -1.4 (inactive)
CC1=C(C/C=C(\C)CCC[C@H](C)CCC[C@H](C)CCCC(C)C)C(=O)c2ccccc2C1=O [Phylloquinone] | 0.894 | 0.723 | -4.4 (inactive) | -10.2 (inactive)
COc1ccc(OC)c(C(O)CNC(=O)CN)c1 (stereo not given) [Midodrine] | 0.492 | 0.885 | -19.2 (inactive) | -8.37 (inactive)
CN1CCN(CC/C=C2/c3ccccc3Sc3ccc(S(=O)(=O)N(C)C)cc32)CC1 [Thiothixene] | 0.826 | 1.29 | -6.05 (inactive) | 42.5 (inactive)
COC(=O)[C@H](c1ccccc1Cl)N1CCc2sccc2C1 [Clopidogrel] | 0.707 | 0.858 | -6.76 (inactive) | -2.98 (inactive)
Nc1nc(Cl)nc2c1ncn2[C@@H]1O[C@H](CO)[C@@H](O)[C@H]1O [2-Chloroadenosine] | 0.752 | 0.764 | -12.4 (inactive) | -10.5 (inactive)
CNCCCC12CCC(c3ccccc31)c1ccccc12 [Maprotiline] | 0.656 | 0.581 | -27.8 (inactive) | -25.1 (inactive)
COc1ccc2c(c1)c(CC(=O)O)c(C)n2C(=O)c1ccc(Cl)cc1 [Indomethacin] | 0.699 | 0.877 | -12.4 (inactive) | -7.64 (inactive)
C[C@H](CCC(=O)O)[C@H]1CC[C@H]2[C@@H]3C(=O)C[C@@H]4CC(=O)CC[C@]4(C)[C@H]3CC(=O)[C@]12C [Dehydrocholic Acid] | 0.477 | 0.662 | -18.3 (inactive) | -14.2 (inactive)
CC(C)c1ccc2oc3nc(N)c(C(=O)O)cc3c(=O)c2c1 [Amlexanox] | 0.826 | 1.05 | -13.2 (inactive) | 0.757 (inactive)
COc1cc(/C=C/c2ccc(O)cc2)cc(OC)c1 [Pterostilbene] | 0.637 | 0.668 | -13.8 (inactive) | -12.2 (inactive)
CN(C)CCCN1c2ccccc2Sc2ccc(Cl)cc21 [Chlorpromazine] | 1.04 | 1.17 | 8.68 (inactive) | -2.13 (inactive)
CCN1CCC[C@H]1CNC(=O)c1c(O)c(Cl)cc(Cl)c1OC [Raclopride] | 1.05 | 0.709 | 18.4 (inactive) | -30.6 (inactive)
CC[C@H]1OC(=O)[C@H](C)[C@@H](O[C@H]2C[C@@](C)(OC)[C@@H](O)[C@H](C)O2)[C@H](C)[C@@H](O[C@@H]2O[C@H](C)C[C@H](N(C)C)[C@H]2O)[C@](C)(O)C[C@@H](C)CN(C)[C@H](C)[C@@H](O)[C@]1(C)O [Azithromycin] | 0.707 | 0.488 | -7.57 (inactive) | -11.8 (inactive)

SMILES | fiber score / MBP score ([1]; 1 µM) | fiber score / MBP score ([1]; 5 µM) | myelination ([2]; 1 µM) | myelination ([2]; 5 µM)
Nc1nc(F)nc2c1ncn2[C@@H]1O[C@H](CO)[C@@H](O)[C@@H]1O [Fludarabine] | 0.675 | 0.885 | -29.4 (inactive) | 34.3 (inactive)
CCN(CC)C(=O)C1(c2ccccc2)CC1CN (stereo not given) [Milnacipran] | 0.697 | 0.817 | -8.81 (inactive) | -7.54 (inactive)
OCCN(CCO)c1nc(N2CCCCC2)c2nc(N(CCO)CCO)nc(N3CCCCC3)c2n1 [Dipyridamole] | 1.01 | 0.523 | 3.14 (inactive) | -17.3 (inactive)
CCCCCCCCCCC[C@@H](C[C@@H]1OC(=O)[C@H]1CCCCCC)OC(=O)[C@H](CC(C)C)NC=O [Orlistat] | 0.69 | 0.913 | -34.7 (inactive) | 38.7 (inactive)
NS(=O)(=O)c1cc(C(=O)O)c(NCc2ccco2)cc1Cl [Furosemide] | 0.894 | 0.97 | -9.91 (inactive) | -6.31 (inactive)
COc1cc(NC(C)CCCN)c2ncccc2c1 (stereo not given) [Primaquine] | 0.815 | 0.985 | -0.112 (inactive) | 11.1 (inactive)
Cn1c(NCCN(CCO)CCCc2ccc([N+](=O)[O-])cc2)cc(=O)n(C)c1=O [Nifekalant] | 0.616 | 0.616 | -9.01 (inactive) | -19.6 (inactive)
CCCN(CCC)S(=O)(=O)c1ccc(C(=O)O)cc1 [Probenecid] | 0.973 | 1.44 | 0.863 (inactive) | 11.7 (inactive)
OC(Cn1cncn1)(Cn1cncn1)c1ccc(F)cc1F [Fluconazole] | 0.906 | 0.784 | 5.01 (inactive) | -19.9 (inactive)
CC(=O)Oc1ccccc1C(=O)Nc1ncc([N+](=O)[O-])s1 [Nitazoxanide] | 1.18 | 1.61 | 4.89 (inactive) | 91.6 (active)
Cc1cccc(C)c1NC(=O)C1CCCCN1C (stereo not given) [Mepivacaine] | 0.728 | 0.864 | -12.3 (inactive) | -4.33 (inactive)
CCOc1cc(CC(=O)N[C@@H](CC(C)C)c2ccccc2N2CCCCC2)ccc1C(=O)O [Repaglinide] | 0.81 | 1.19 | -8.93 (inactive) | 2.54 (inactive)
CN1CC(=O)N2[C@H](c3ccc4c(c3)OCO4)c3[nH]c4ccccc4c3C[C@@H]2C1=O [Tadalafil] | 0.799 | 0.74 | -45.7 (inactive) | -34.9 (inactive)
COc1ccccc1N1CCN(CCCNc2cc(=O)n(C)c(=O)n2C)CC1 [Urapidil] | 0.767 | 0.799 | -28.5 (inactive) | -23.7 (inactive)
O=C(c1ccc(F)cc1)C1CCN(CCn2c(=S)[nH]c3ccccc3c2=O)CC1 [Altanserin] | 0.994 | 0.605 | 0.872 (inactive) | -16.1 (inactive)
Cc1nc(=O)c2cc(CN(C)c3ccc(C(=O)N[C@@H](CCC(=O)O)C(=O)O)s3)ccc2[nH]1 [Raltitrexed] | 1.33 | 1.67 | 177 | 591 (active)
COc1cc(C(=O)NS(=O)(=O)c2ccccc2C)ccc1Cc1cn(C)c2ccc(NC(=O)OC3CCCC3)cc12 [Zafirlukast] | 0.627 | 0.714 | -12.3 (inactive) | -4.26 (inactive)
COC(=O)Nc1nc2cc(C(=O)c3ccccc3)ccc2[nH]1 [Mebendazole] | 0.624 | 0.207 | 71.4 | -22.3 (inactive)
CS(=O)(=O)OCCCCOS(C)(=O)=O [Busulfan] | 0.646 | 1.46 | -6.35 (inactive) | 46.7 (inactive)
Cn1ccnc1S [Methimazole] | 0.372 | 0.312 | -14.3 (inactive) | -15.9 (inactive)
N#Cc1ccc(C(c2ccc(C#N)cc2)n2cncn2)cc1 [letrozole] | 0.937 | 1.09 | -16.4 (inactive) | 2.49 (inactive)
O=C(O)CCc1nc(-c2ccccc2)c(-c2ccccc2)o1 [Oxaprozin] | 0.677 | 0.752 | -17 (inactive) | -14 (inactive)
CN1CCN2c3ncccc3Cc3ccccc3C2C1 (stereo not given) [Remergil] | 0.819 | 0.663 | 4.96 (inactive) | -19.4 (inactive)
COc1ccc2[nH]c([S@@+]([O-])Cc3ncc(C)c(OC)c3C)nc2c1 [Esomeprazole] | 0.799 | 0.979 | -10.5 (inactive) | 4.81 (inactive)
CO[C@H]1/C=C/O[C@@]2(C)Oc3c(C)c(O)c4c(O)c(c(/C=N/N5CCN(C6CCCC6)CC5)c(O)c4c3C2=O)NC(=O)/C(C)=C\C=C\[C@H](C)[C@H](O)[C@@H](C)[C@@H](O)[C@@H](C)[C@H](OC(C)=O)[C@@H]1C [Rifapentine] | 0.893 ± 0.081 | 1.12 ± 0.52 | 2.99 (inactive) | 21 (inactive)
